The campaign covered roughly 5,500 compounds. About 2,000 (36%) were called active. Roughly 18% stayed inconclusive and do not appear here. Rule as the data show it: active = normalized growth mostly below about 0.91 (no sharp cut-off); inconclusive = no clear call, values can overlap the other calls; inactive = mostly above about 0.92. This is one part of the list.
Experiment: chemical genetic growth profiling, strain panel (AID 1159580);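 also: tested at 20 µM; growth read once vehicle control cultures reached saturation at 30 °C; 1 = growth at the plate median or of vehicle wells; lower values mean less growth of the strain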
Settings: S. cerevisiae deletion strains, growth OD

Measured: normalized growth

NC(=O)CCCCC1CCSS1 (configuration not stated)
inactive: locus YHR030C, strain SLT2, hits give low values 1.02 | locus YHR079C, strain IRE1, hits give low values 0.976 | locus YJL095W, strain BCK1, hits give low values 1.01 | locus YJR066W, strain TOR1, hits give low values 0.955 | locus YLR113W, strain HOG1, hits give low values 1.02 | locus YNL183C, strain NPR1, hits give low values 0.966 | locus YOR231W, strain MKK1, hits give low values 0.986 | locus YPL256C, strain CLN2, hits give low values 1.01

O=C(O)CCCC[C@@H]1CCSS1
inactive: locus YAL013W, strain DEP1, hits give low values 0.962 | locus YAL040C, strain CLN3, hits give low values 0.933 | locus YCL061C, strain MRC1 (second series), hits give low values 0.979 | locus YDR150W, strain NUM1, hits give low values 0.996 | locus YDR363W, strain ESC2, hits give low values 0.971 | locus YER002W, strain NOP16, hits give low values 0.968 | locus YGR229C, strain SMI1, hits give low values 0.957 | locus YMR307W, strain GAS1, hits give low values 0.962 | locus YNL153C, strain GIM3, hits give low values 1.01 | locus YNL175C, strain NOP13, hits give low values 0.979 | locus YNL197C, strain WHI3, hits give low values 0.972 | locus YNL224C, strain SQS1, hits give low values 0.977 | locus YOR083W, strain WHI5 (second series), hits give low values 0.937 | locus YPL055C, strain LGE1, hits give low values 0.989

Source: PubChem BioAssay AID1159580 (chemical genetic matrix, 2015)
